The text below walks through data of PubChem BioAssay (Tox21).

Results filed as inconclusive are left out. Entries that show only a call come without a potency. Unmarked numbers belong to inactive results. Activity calls are given as the source filed them. Calls follow the shape of the dose curve; as a rule, active = well fitted inhibition curve with a large enough effect in the repeat runs; inconclusive = weak or mixed curves; inactive = no such curve, though single readings can be large or run the other way.
Potency is read from the fitted curve at half-maximal effect.

Chain of Cytochrome P450 2C19 (Homo sapiens) (P33261 whole entry, looked up): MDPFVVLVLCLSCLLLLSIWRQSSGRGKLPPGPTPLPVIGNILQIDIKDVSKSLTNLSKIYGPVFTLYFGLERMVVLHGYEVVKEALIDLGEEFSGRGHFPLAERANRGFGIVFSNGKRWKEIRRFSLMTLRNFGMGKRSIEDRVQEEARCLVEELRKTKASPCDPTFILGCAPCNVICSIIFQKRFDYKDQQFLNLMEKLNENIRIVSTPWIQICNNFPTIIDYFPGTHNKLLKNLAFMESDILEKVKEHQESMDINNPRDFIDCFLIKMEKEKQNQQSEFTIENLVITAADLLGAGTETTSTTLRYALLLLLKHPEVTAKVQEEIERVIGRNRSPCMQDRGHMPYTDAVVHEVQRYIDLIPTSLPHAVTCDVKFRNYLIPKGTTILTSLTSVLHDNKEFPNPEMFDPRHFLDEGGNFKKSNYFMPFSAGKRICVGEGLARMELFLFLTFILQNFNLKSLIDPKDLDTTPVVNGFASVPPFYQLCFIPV

The target of this test is Cytochrome P450 2C19 (Homo sapiens) (UniProt P33261). As to the kind of experiment: Cytochrome P450 Family 2 Subfamily C Member 19 (CYP2C19) small molecule antagonists: luciferase reporter qHTS assay (AID 1671197). Also: nearly all actives have a fitted effect of over 65% in size. As to conditions: P450-Glo CYP2C19 enzyme, luciferin luminescence, 1 h; series mostly up to 115 µM. An excerpt:
National Center for Advancing Translational Sciences [NCATS]
U.S. Environmental Protection Agency [EPA]
National Institutes of Environmental Health Sciences [NIEHS]
National Toxicology Program [NTP]
U.S. Food and Drug Administration [FDA]
Cytochrome P450 (CYP) enzymes are membrane-bound hemeproteins that play a key role in metabolism of drugs and xenobiotics. Evaluation of the effect of chemicals on CYP isozymes is useful to minimize the adverse drug reactions and toxicities in drug development process. Tox21 chemicals were tested for their effect on CYP enzyme activities by using P450-Glo (TM) screening systems (Promega Corporation, Madison, WI). These systems provide a luminescent method containing proluciferin substrates and are converted to luciferin products by CYP isozymes. The luciferin products formed are detected with a luciferin detection reagent, and the amount of light produced is proportional to CYP activity. P450-Glo (TM) CYP2C19 screening system (Catalog. No. V9880) was used to detect the compounds that interfere in CYP2C19 activity. The positive control compound used for CYP2C19 assay is ketoconazole (Sigma-Aldrich, St. Louis, MO).
Tox21 Assay Protocol Summary:
Two ul of enzyme-substrate mix was dispensed into medium binding white/solid 1536-well plates (Greiner Bio-One North America Inc., Monroe, NC) using a BioRaptr Flying Reagent Dispenser (FRD, Beckman Coulter, Brea, CA). Compounds dissolved in DMSO and positive control (ketoconazole) were transferred to the assay plates at 23 nl using a Pintool station (Wako, San Diego, CA). The assay plates were incubated at room temperature for 10 min. Then 2 ul of NADPH regeneration solution was added to each well of the assay plates using an FRD and incubated at 37C for 1 h. The reaction was stopped by adding 4 ul of detection reagent using an FRD and after 20 min incubation at room temperature the luminescence signal was measured using a ViewLux plate reader (Perkin Elmer, Shelton, CT). Data were expressed as relative luminescence units.
Take `CCCCC(C)C(=O)O` (stereo not given): the Potency is 39.9 µM (active). The same measure, in the same setting: for `C[C@H](CCC(=O)NCC(=O)O)[C@H]1CC[C@H]2[C@@H]3[C@H](O)C[C@@H]4C[C@H](O)CC[C@]4(C)[C@H]3C[C@H](O)[C@]12C` the value was “inactive”; for `COc1ccc(OC)c(NC(=O)CC(C)=O)c1`, 15.9 µM (active); for `Cc1cccc(NC(=S)N(C)C)c1`, 79.6 µM (active). Regarding `C=CCOc1c(Br)cc(C(C)(C)c2cc(Br)c(OCC=C)c(Br)c2)cc1Br`, the Potency was 24.6 µM (active). Same read-out and setting: for `CC(C)SCc1ccco1` the value was “inactive”; for `O=S(=O)(O)SSS(=O)(=O)O`, 35.6 µM (active); for `CC(C)(CO)[C@@H](O)C(=O)NCCCO`, “inactive”.

Take `O=C(O)c1c(Cl)ccc(Cl)c1Cl`: the Potency result was “inactive”. The same measure, in the same setting: for `CC(=O)OCC(=O)[C@@]1(O)[C@H](OC(C)=O)C[C@H]2[C@@H]3CCC4=CC(=O)C=C[C@]4(C)[C@@]3(F)[C@@H](O)C[C@@]21C` the value was “inactive”; for `CCCCC/C=C/CC(=O)OC`, “inactive”. Still for that read-out and setting: then `CCCCCCCCC(=O)OCC`, with “inactive”. As to `CCCCCCCCCCCCCCCCI`, the activity change, negative = inhibition is -28.1% [at 23.6 µM]. As for `CO/N=C(/C(=O)N[C@@H]1C(=O)N2C(C(=O)O)=C(Cn3nnc(C)n3)CS[C@H]12)c1csc(N)n1`, the Potency entry was “inactive”.

As for `O=C(COCCOCCOCC(=O)Nc1c(I)cc(I)c(C(=O)O)c1I)Nc1c(I)cc(I)c(C(=O)O)c1I`, the Potency was 34.7 µM (active). The same measure, in the same setting: for `Nc1cc(Cl)cc(S(=O)(=O)O)c1O` the value was 41 µM (active); for `Cc1cc(C)cc([N+](=O)[O-])c1`, “inactive”; for `CC(=O)OC(C)c1ccccc1` (stereo not given), “inactive”. The same measure, in the same setting: then `C1=C\CC/C=C\CC/1`, with “inactive”. `CC(C)CCC(=O)CCC(C)C`: the Potency entry was “inactive”. Same read-out and setting: then `COc1cc2c3cc1Oc1cc(ccc1O)C[C@@H]1c4c(cc(OC)c(O)c4Oc4ccc(cc4)C[C@@H]3N(C)CC2)CC[N+]1(C)C`, with “inactive”. Still for that read-out and setting: for `Nc1ccnc(=O)[nH]1` the value was “inactive”; for `CC(C)c1ccccc1O`, “inactive”. Same read-out and setting: then `Cc1cccc(Nc2ccncc2S(=O)(=O)NC(=O)NC(C)C)c1`, with “inactive”; and `CCCCC(=O)N(C)C`, with “inactive”. On to `O=S1(=O)CCCC1`, for which the Potency entry was “inactive”. In the case of `O=C(O)C(=O)Nc1cccc(-c2nn[nH]n2)c1`, the Potency result was “inactive”. Still for that read-out and setting: for `CC(=O)N(CC(O)CO)c1c(I)c(C(=O)NCC(O)CO)c(I)c(C(=O)NCC(O)CO)c1I` (stereo not given) the value was “inactive”; for `C[Si]1(C)N[Si](C)(C)N[Si](C)(C)N1`, 50.2 µM (active). Same read-out and setting: then `CC1(N)CCC(C(C)(C)N)CC1` (stereo not given), with “inactive”; and `CCNC(=O)/C=C/c1cccc(Br)c1`, with “inactive”.

`CCC(C)N` (stereo not given): the Potency entry is “inactive”. Still for that read-out and setting: then `CCCOC(=O)CCCCC(=O)OCCC`, with 20 µM (active). Consider `O=C(CN1CCN(Cc2ccc3c(c2)OCO3)CC1)N1c2ccccc2Sc2ccccc21`, for which the Potency was 34.7 µM (active). The same measure, in the same setting: then `O=c1[nH]c(=O)c2ccccc2o1`, with “inactive”; and `CCCCC(CC)C(=O)OC(C)C` (stereo not given), with “inactive”; and `CCCCCCCCCOCC1CO1` (stereo not given), with 52.2 µM (active). On the same count and under the same terms, then `CC(=O)OC(C(=O)c1ccccc1)c1ccccc1` (stereo not given), with 8.98 µM (active); and `CCCCCCCC/C=C\CCCCCCCC(=O)OC[C@@H](O)[C@H]1OC[C@H](O)[C@H]1O`, with “inactive”. Same read-out and setting: for `CCOC(=O)CC(CC(=O)OCC)(OC(C)=O)C(=O)OCC` the value was 12.6 µM (active).
